USP2a inh – qHTS Assay for Inhibitors of Ubiquitin-specific Protease USP2a Using CHOP2 as the Reporter; Ubiquitin carboxyl-terminal hydrolase 2 (Homo sapiens), O75604; USP2 core, Ub-CHOP2 coupled fluorogenic reporter, 485/531; Potency, µM (series often up to 38.3 µM), for the others: at the highest dose activity change, negative = inhibition, hits mostly inhibitors; 330,000 tested, 0.01% active;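 note: potency is the fitted concentration of half-maximal effect; plate controls were DMSO wells for no effect and full inhibition by NEM control for full effect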
Target sequence (O75604 whole entry, looked up): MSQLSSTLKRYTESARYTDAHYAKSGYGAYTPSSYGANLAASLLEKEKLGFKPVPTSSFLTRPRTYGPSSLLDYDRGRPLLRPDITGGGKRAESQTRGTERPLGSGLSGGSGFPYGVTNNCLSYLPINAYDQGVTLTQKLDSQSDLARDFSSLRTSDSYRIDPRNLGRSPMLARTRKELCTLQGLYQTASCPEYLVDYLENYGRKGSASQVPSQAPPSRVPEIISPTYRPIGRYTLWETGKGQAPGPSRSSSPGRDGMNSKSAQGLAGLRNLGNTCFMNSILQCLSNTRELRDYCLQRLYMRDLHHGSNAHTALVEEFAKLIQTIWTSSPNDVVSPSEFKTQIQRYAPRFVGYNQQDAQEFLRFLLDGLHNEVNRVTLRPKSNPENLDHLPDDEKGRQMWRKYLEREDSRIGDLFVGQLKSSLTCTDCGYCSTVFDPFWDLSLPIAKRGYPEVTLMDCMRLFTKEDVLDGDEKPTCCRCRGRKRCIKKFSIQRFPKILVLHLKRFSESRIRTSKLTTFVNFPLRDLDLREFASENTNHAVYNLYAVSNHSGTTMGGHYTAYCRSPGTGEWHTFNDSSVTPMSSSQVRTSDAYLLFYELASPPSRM
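Deubiquitinase activity read as fluorescence (485/531 nm) after Ub-CHOP2 cleavage activates the enterokinase reporter on its substrate; USP2 core 10nM, Ub-CHOP2 and substrate 25nM each, 30min compound preincubation then 60min RT; data normalized to NEM, curves fitted.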
Six1-Eya2 inh – qHTS Assay for Inhibitors of the Six1/Eya2 Interaction | Homeobox protein SIX1 (Homo sapiens) + Protein phosphatase EYA2 (Homo sapiens), … | AlphaScreen GST-Six1/His-Eya2 binding, biochemical; active compounds read low | activity change, % (concentration not given with the values) | 360,000 tested, 0.56% active | AID 651725, 2012; in the data active = activity change below about -65%; inconclusive = mostly about -30% to -63%
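AlphaScreen luminescence read after one hour at 37 °C in darkness. Pin-transferred compounds met GST-Six1 and His-Eya2 protein (5X stock 250 nM/500 nM) plus glutathione donor and Ni-chelate acceptor beads (5X, 50 ug/mL).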
CtBP-E1A blk – qHTS Assay for Inhibitors of the CtBP/E1A Interaction | CtBP / adenovirus E1A interaction (AlphaScreen) | AlphaScreen GST-E1A/His-CtBP binding, 1536-well; active compounds read low | activity change, % (no concentration beside the values) | 340,000 tested, 0.49% active; in the data active = activity change below about -65%; inconclusive = mostly about -30% to -63%
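Protein mix (5X: 125 nM each GST-E1A, His-CtBP) was incubated with pinned compound 2 h at 37 deg C in dark, in 50 mM Tris pH 8.0 buffer with 300 mM NaCl. Glutathione donor and nickel acceptor beads followed; AlphaScreen signal read after 1 h.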
Eya2 inh – qHTS Assay for Inhibitors of the Phosphatase Activity of Eya2. Protein phosphatase EYA2 (Homo sapiens), O00167. recombinant Eya2, OMFP fluorescence dephosphorylation (OMFP is methylfluorescein phosphate). Potency, µM (top dose mostly 76.9 µM), for the others: at the highest dose activity, negative = inhibition, most hits filed as inhibitors. 330,000 tested, 0.006% active. AID 488837, 2010; note: potency is the fitted concentration of half-maximal effect
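Eya2 protein (added as 0.2 uM solution) was preincubated with compound for 10 min at ambient temperature in 50 mM HEPES pH 7.5, 50 mM NaCl, 5 uM MgCl2, 0.05% BSA, 1 mM DTT. OMFP (added at 50 uM) then reacted 10 min; fluorescence read at 485/525 nm.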
uPA generation – qHTS for Inhibitors of Cell Surface uPA Generation; cell surface uPA generation assay, qHTS; Potency, µM (titrated, usually from 38.3 µM), for the others: at the top dose activity change, negative = inhibition, hits mostly inhibitors; 330,000 tested, 0.31% active; active = well fitted inhibition curve with a large enough effect; inconclusive = small, poorly fitted or top-dose-only effect; inactive = no such curve, though single readings can be large or run the other way; tested in mouse RAW 264.7 cells; note: potency is the fitted concentration of half-maximal effect; nearly all actives have a fitted effect of over 55% in size
L3MBTL1 block – qHTS Assay for the Inhibitors of L3MBTL1; Potency, µM (top dose mostly 57.1 µM), for inactives: top-dose activity, negative = inhibition, usual class: inhibitors; AlphaScreen L3MBTL1–H3K9me1 peptide binding; 230,000 tested, 0.66% active; Lethal(3)malignant brain tumor-like protein 1 (Homo sapiens), Q9Y468; note: potency is the fitted concentration of half-maximal effect; nearly all actives have a fitted effect of over 60% in size
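AlphaScreen assay: L3MBTL1 (50 nM final) was preincubated 30 min at room temperature with biotinylated H3(1-15)K9me1 peptide (75 nM final), then 30 min with library compounds; streptavidin donor and nickel chelate acceptor beads (10 ug/mL final) added, 30 min dark.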
* marks the source's active call; other numbers are inactive results; u = inconclusive; x = no result shown; [ ] = another dose, or the depositor's remark. The list is not random: actives were taken first. Their share in the collection is about 1.2%. Unless noted, calls come from the whole dose curve; as a rule, active = well fitted curve in the direction sought with a large enough effect; inconclusive = small, poorly fitted or top-dose-only effect, or another doubt; inactive = no such curve, though single readings can be large; an effect the other way counts as inactive or inconclusive. Unless noted, % is set by controls: 0 for no effect and ±100 for the full control effect.

SMILES	USP2a inh	Six1-Eya2 inh	CtBP-E1A blk	Eya2 inh	uPA generation	L3MBTL1 block
O=C1OC(c2ccccc2)(c2ccc(O)cc2)c2ccccc21 (centres undefined)	x	-12.7	-14.4	x	-3.2%	x
COc1ccc(OC)c(-c2c3cc(O)c(=O)cc-3oc3cc(O)c(O)cc23)c1	u	u	-25.5	u	-1.3%	0.794µM*
CCOC(=O)c1[nH]c(C)c(C(=O)Nc2ccc(C)cc2C)c1C	0.3%	-5.0	0.6	-11.2%	2.51µM*	u
O=C(COc1cccc(F)c1)Nc1nc(-c2ccccn2)cs1	x	-77.0*	u	x	x	x
O=C(Sc1cccc2cccnc12)c1ccc(F)cc1	0.6%	x	x	-5.6%	x	4.47µM*
CC1(C)OC2OC(C(=O)N/N=C/c3cc(Br)ccc3O)C3OC(C)(C)OC3C2O1 (centres undefined)	-0.3%	-82.4*	-89.7*	-0.1%	-4.1%	2.7%
COc1cc2c(cc1OC)CN(C(=O)CNS(=O)(=O)c1ccc(C)c(C)c1)CC2	0.7%	-3.7	2.9	2.0%	-3.3%	x
O=C(NN=Cc1ccc(O)cc1)C(=O)NN=Cc1ccc(O)cc1	x	-6.0	-4.4	x	-4.6%	x
CN=c1scc(C)n1/N=C/c1ccc(O)c(O)c1O	4.1%	u	u	-13.5%	-5.9%	x
Oc1c(CN2CCOCC2)cc(CN2CCOCC2)cc1CN1CCOCC1	x	9.4	5.4	x	4.3%	x
Cc1cc(C(=O)NNS(=O)(=O)c2cccc(Cl)c2)nn1C(C)(C)C	4.6%	5.3	x	-4.7%	-8.2%	-1.3%
CCOC(=O)CN1C(=O)S/C(=C/c2ccc(OCc3ccc(C(=O)O)cc3)cc2)C1=O	-5.4%	12.3	5.1	15.5%	-0.5%	x
Cc1cc(C)c(C)c(S(=O)(=O)N[C@@H](C)C(=O)OCc2cc(=O)n3cc(Br)ccc3n2)c1C	-5.5%	-5.0	-2.1	-2.5%	-1.1%	12.6µM*
Oc1ccc(Cl)cc1CNc1ccc(Br)cn1	-2.2%	-3.0	3.9	-32.5%	-7.0%	13.5%
Cc1ccc(-c2csc3nc4c5ccccc5c(NCCCN(C)C)nn4c(=O)c23)cc1	-1.4%	-67.1*	u	-3.7%	-39.2%	40.1%
CCCc1nnc(SCC(=O)NC2CC2)n1CC	-1.9%	15.6	1.1	9.3%	-2.6%	x
O=C(O)COc1ccccc1/C=N/NC(=O)c1cc(-c2ccc(F)cc2)nc2ccccc12	-9.4%	-71.6*	u	-11.2%	-14.7%	2.1%
O=C(/C=C/c1ccccc1)Oc1cccc(C(=S)N2CCOCC2)c1	-0.6%	-68.9*	-5.0	3.4%	-0.2%	x
CCOCC(=O)Nc1ccc2c(c1)N(S(=O)(=O)c1cccs1)CCC2	2.8%	-1.3	4.9	6.4%	0.9%	2.0%
C[C@H](CO)N1C[C@H](C)[C@@H](CN(C)C(=O)Nc2ccc3c(c2)OCO3)Oc2ccc(NC(=O)Nc3ccc(C(F)(F)F)cc3)cc2C1=O	-8.6%	-15.4	-10.4	-8.9%	11.4%	-9.0%
CCOc1ccccc1NC(=O)c1nc(S(=O)(=O)Cc2ccccc2)ncc1Cl	1.8%	-1.0	x	0.1%	3.16µM*	x
COc1ccc(Br)cc1CN1CCN(C(=O)c2cccc(F)c2)CC1	2.4%	-13.6	-21.8	-0.2%	3.5%	x
Cc1cc2occ(CC(=O)N(C)CC(=O)Nc3ccccc3Br)c2cc1C	1.5%	-6.4	-13.0	11.5%	0.3%	4.4%
CC1=[N+](C)c2ccc3ccccc3c2C1(C)C	-1.8%	-25.9	-17.2	-8.2%	2.24µM*	-13.6%
O=C(N/N=C/c1ccc(O)c(O)c1O)/C(=C/c1ccc([N+](=O)[O-])cc1)NC(=O)c1ccccc1	-8.8%	-90.0*	-94.5*	4.4%	-2.5%	x
SMILES	USP2a inh	Six1-Eya2 inh	CtBP-E1A blk	Eya2 inh	uPA generation	L3MBTL1 block
COc1cc(/C=C/CNC[C@H]2O[C@@H](n3ccc(=O)[nH]c3=O)[C@H](O)[C@@H]2O)ccc1O	x	-1.8	1.5	x	19.8%	x
S=C(NCc1ccccn1)NN=Cc1ccccn1	x	-91.1*	-3.8	x	-9.8%	x
O=C(Nc1ccccn1)c1ccc2c(c1)OCCO2	-0.4%	13.1	-2.1	-3.8%	-19.1%	x
O=C(NCC(c1ccco1)N1CCN(c2ccccc2)CC1)C1CCCCC1 (centres undefined)	x	1.3	0.3	x	x	x
Cc1cccc(-n2ncc3c(N4CCOCC4)ncnc32)c1	-2.0%	-4.1	-3.1	-10.1%	0.794µM*	-6.7%
Nc1cc(C(=O)O)c(N)c2c1C(=O)c1ccccc1C2=O	u	-80.3*	-91.7*	u	-4.3%	x
O=C(O)c1ccnc(C(=O)O)c1	2.6%	-68.7*	u	32.2%	-1.6%	-79.7%
Cc1ccc(S(=O)(=O)N(C)C[C@H]2Oc3c(NC(=O)Nc4cccc5ccccc45)cccc3C(=O)N([C@@H](C)CO)C[C@@H]2C)cc1	-9.2%	-71.2*	-75.1*	7.2%	u	-5.7%
CC(C)C[C@H]1CNC(=S)N1CC1CCN(CCCC2CCCCC2)CC1	x	-3.4	-9.8	x	u	x
COc1cccc2c(SCC(=O)N/N=C/c3ccc(O)cc3O)cc(C)nc12	3.1%	-78.6*	-65.8*	6.6%	-11.6%	u
COc1cccc(CC(=O)NNC(=O)CN(C)S(=O)(=O)c2ccc(C)cc2)c1	2.0%	6.4	-7.9	-5.2%	1.6%	2.9%
CN(C(=O)c1cccc(NC(=O)Cc2ccc(NC(=O)C3CCCN(C(=O)c4ccccc4)C3)cc2)c1)C1CCCC1 (centres undefined)	x	0.3	-23.3	x	10.3%	x
CC(C)N1CC(C(=O)Nc2cc(Cl)cc(Cl)c2)CC1=O (centres undefined)	0.5%	1.0	x	-18.2%	7.08µM*	-2.9%[2.29 µM]
O=C(N/N=C/c1cccc(F)c1)c1cc(-c2ccco2)nc2ccccc12	u	-28.7	-1.5	11.8%	-16.6%	5.62µM*
Clc1ccc(N2O[C@H]3C=C[C@@H]2C3)nc1	x	-4.0	-7.9	x	x	x
CN(C)c1ccc(/C=C/c2ccc3ccccc3n2)cc1	-0.4%	28.3	x	-13.9%	2µM*	39.5%
O=S1(=O)N=C(N(CCO)/N=C/C=C/c2ccccc2)c2ccccc21	1.1%	-84.8*	-89.0*	-0.8%	-2.9%	4.1%
Cc1ccccc1C(=O)Nc1c2c(nn1C(C)(C)C)CS(=O)(=O)C2	-2.1%	5.3	3.3	-14.3%	0.3%	x
COc1ccc(C)cc1-n1c(=O)c2ccccc2c2ccccc2c1=O	3.0%	-19.9	-5.3	-5.3%	-2.8%	-15.8%
CC(=O)N1N=C(c2ccc3nccnc3c2)CC1c1ccccc1 (centres undefined)	3.6%	2.4	-0.1	3.5%	x	-1.1%
CN(/N=C/c1ccncc1)C1=NS(=O)(=O)c2ccccc21	2.1%	-87.6*	-86.3*	18.5%	3.5%	-4.7%
COc1cccc(/C=N/NC(=O)CNC(=O)c2ccncc2)c1O	-0.5%	5.4	x	-13.1%	u	x

Bioassay records (PubChem BioAssay)
